# These entries were drawn from the full list.
# aSyn 5UTR act = Activators via SNCA 5'UTR binding, MLPCN. activity score, % (tested at 7.5 µM), hits read low. hit rate 7.1% among 300,000. AID 1814, 2009. alpha-synuclein 5'UTR reporter, activators screen; in the data active = activity score below about -60%
# Numbers without * were called inactive.
SMILES,aSyn 5UTR act
Cc1nc2ccc(N=NC3=C(O)CC(C)(C)CC3=O)cc2s1,-77*
S=C(NCc1ccc(Cl)c(Cl)c1)Nc1ccc2c(c1)OCO2,-110*
CCOC(=O)c1sc(NC(=S)NC(=O)C2CC2)cc1C,-85*
CCOC(=O)/C=C/c1ccc2oc3ccccc3c(=O)c2c1,-191*
O=C(CCSc1ccccc1)N1CCN(c2ccccc2)CC1,-137*
CCOC(=O)c1cnc2c(ccc3ccccc32)c1Cl,-87*
Cc1ccc(-n2ncc(C(=O)Nc3cc(Cl)cc(Cl)c3)c2C2CCNCC2)cc1C,93
O=C(Nc1ccccc1)Nc1ccc2c(c1)CCC2,-135*
CN(C)/C=N/c1c(C#N)cnn1-c1nc2ccccc2s1,-96*
CCCC(=O)Nc1nc2ccc(OCC)cc2s1,-105*
CC(=O)c1cc(NC(=O)c2ccc(C)cc2)c(=O)oc1C,-117*
Cc1ccc(C(=O)c2oc3ccc(Cl)cc3c2NC(=O)CN2CCN(C)CC2)cc1,-108*
O=C(/C=C/c1ccc(-c2cccc([N+](=O)[O-])c2)o1)N1CCOCC1,-110*
COc1ccc2oc(C(=O)NCCC(C)C)c(C)c2c1,-143*
CC1CCc2nc(NC(=O)C3CC3)sc2C1 (stereo unspecified),-138*
O=[N+]([O-])c1ccc(-[n+]2ccc3ccccc3c2)c([N+](=O)[O-])c1,-105*
COc1ccc2c(c1OC)C(=O)N(c1ccccn1)C2,-122*
O=C(N/N=C/c1ccc2c(c1)OCO2)C(=O)Nc1ccccc1,-84*
O=C(N/N=C/c1c[nH]c2ccccc12)c1sc2ccccc2c1Cl,-69*
Cc1cc(N2CCOCC2)nc2ccc(NC(=O)CCC(=O)N3CCN(c4ccccc4F)CC3)cc12,-127*
Cc1ccc(-n2nnnc2SCC(=O)NC(=O)Nc2ccc3c(c2)OCCO3)cc1,-160*
O=C(COC(=O)c1ccccc1-n1cnnn1)c1ccc(F)cc1,-145*
O=C(Nc1ccc2c(c1)OCO2)NC1(C(F)(F)F)Oc2ccccc2O1,-96*
Cc1ccn(C(=O)c2ccc(NC(=O)C3CCCCC3)cc2)n1,-70*
CCCNC(=O)c1cc(Cl)c(NC(=O)C2=CSCCO2)cc1OC,-136*
SMILES,aSyn 5UTR act
CN(C)S(=O)(=O)c1cccc(-c2nnc(-c3ccccc3)o2)c1,-113*
CC(=O)CSc1ccc(-c2nc3ccccc3[nH]2)cn1,-72*
CN1/C(=C\C=C2/C(=O)Oc3ccccc3C2=O)C(C)(C)c2ccccc21,-123*
CC(=O)N=C1SC2CS(=O)(=O)CC2N1c1ccc(-c2nc3ccc(C)cc3s2)cc1 (stereo unspecified),-164*
Cc1ccc(C)c(NC(=S)Nc2ncccc2C)c1,-136*
O=C(O)c1ccc(/C=C/c2ccc3cccc(O)c3n2)cc1,-188*
S=C(N/N=C/c1ccc2ncccc2c1)Nc1ccccc1,108
O=C(NCCCCCCNC(=O)c1ccc(Br)s1)c1ccc(Br)s1,-108*
CCOc1ccc2nc(N3CCCC(C(=O)NC4CCCC4)C3)sc2c1 (stereo unspecified),-70*
COc1ccc(C(=O)CNc2ccccc2CO)cc1,-70*
Fc1cccc(CSc2nnc3c(n2)[nH]c2ccccc23)c1,-142*
COc1ccccc1N1CCN(C(=O)c2ccc3[nH]c(C)c(C)c3c2)CC1,72
CC1CCCCN1C(=O)c1cc(-c2ccc3c(c2)OCO3)on1 (stereo unspecified),-87*
COc1ccc(C(=O)/C=C/c2ccc(C)cc2)c(OC(=O)c2ccc([N+](=O)[O-])cc2)c1,-87*
CC(=O)NCCOc1ccc2oc3ccccc3c2c1,-133*
CC(=O)[C@]1(O)Cc2c(O)c3c(c(O)c2[C@@H](O[C@H]2C[C@H](N)[C@H](O)[C@H](C)O2)C1)C(=O)c1ccccc1C3=O,110
CC1CN(C(=O)/C=C/c2ccc([N+](=O)[O-])s2)CC(C)O1 (stereo unspecified),-82*
O=C(Nc1ccn(-c2ccccc2)n1)c1ccc(Cl)cc1,-136*
CCOC(=O)c1sc(N2C(=O)C(O)=C(C(=O)c3ccco3)C2c2cccc(Cl)c2)nc1C (stereo unspecified),-81*
O=C(c1cc(Br)c(Br)s1)N1CCN(c2ccccn2)CC1,-65*
CCOC(=O)c1sc(-c2ccc(C)cc2)c(C#N)c1C,-65*
CCC(=O)NC(c1ccc(Cl)cc1Cl)c1ccc2cccnc2c1O (stereo unspecified),75
Cc1cc(NC(=O)c2ccccc2[N+](=O)[O-])ccc1Br,-130*
C=CCN1C(=O)S/C(=C\c2ccc(N3CCOCC3)cc2C)C1=O,-152*
O=C(CSc1ccc(F)cc1)Nc1ccccc1Br,-75*
SMILES,aSyn 5UTR act
Cc1nc2cc(N3CCCCC3)c(NC(=O)c3ccncc3)cc2c(=O)n1Cc1ccc(Cl)cc1,62
O=C(CCc1ccccc1)Nc1ccccc1[N+](=O)[O-],-83*
Cc1cc(C)c2nc(N3CCN(C(=O)c4ccco4)CC3)sc2c1,-115*
O=C1/C(=C/c2ccccn2)SC(=S)N1CCc1ccccc1,-159*
O=C(Nc1ccccc1)c1cnc2n(c1=O)CCS2,-100*
Cc1cc(/C=C(\C#N)C(=O)NCc2ccco2)c(C)n1C1CCCC1,-137*
CNc1ccccc(-c2ccc3ccccc3n2)c1=O,-140*
O=C(NNc1nc(-c2ccccc2)cs1)c1ccc(F)cc1,76
CN(C)c1ccc(C(=O)N/N=C/c2ccccn2)cc1,-85*
CCOC(=O)c1ccc(NC(=O)c2nn(C)cc2Br)cc1,-204*
O=C(CNC(=O)c1ccco1)Nc1ccc(Cl)cc1,-70*
O=[N+]([O-])c1ccc(O)c(-c2cc(C(F)(F)F)nc(-c3ccccc3)n2)c1,90
Cc1ccc(C(=O)Nc2cc3c(oc2=O)CCCC3=O)cc1,-65*
Cc1nc2nc(-c3cccnc3)nn2c(C)c1Cl,-74*
CCOC(=O)c1ccc(NC(=O)C(=O)NCc2ccco2)cc1,-82*
Cc1ccc(-c2nc(-c3cccnc3)no2)cc1,-78*
O=C(Nc1cccc(-c2csc(Nc3ccccc3)n2)c1)c1cc([N+](=O)[O-])cc(C(F)(F)F)c1,-87*
O=C1CC(c2ccccc2)Sc2nc3ccccc3n21 (stereo unspecified),-196*
Clc1ccc(CO/N=C2\CCCc3nonc32)cc1,-70*
Cc1cc(C(=O)CSc2ncccn2)c(C)n1Cc1ccco1,-69*
O=C(NCCc1ccccc1)C(=O)NCC1CCCO1 (stereo unspecified),-64*
C=CCN(C(=O)CSC1=NC(=O)CN1C(C)=O)c1nc(C)c(-c2ccccc2)s1,-118*
COc1ccc(C(=O)N/N=C(/C)c2cccc(NC(=O)C(F)(F)F)c2)cc1,-108*
Cc1cc(C)n(-c2nc3ccccc3c(=O)n2OCC(=O)OCc2ccccc2)n1,62
N=c1oc2ccccc2cc1C(=O)Nc1cccc(F)c1,-122*
SMILES,aSyn 5UTR act
CCOC(=O)C1(CCc2ccccc2)CCN(C(=O)Cc2nonc2C)CC1,-78*
OCCN=C1CCCc2c1[nH]c1ccc(Br)cc21,62
Cc1nc2ccc(C(=O)c3ccccc3)cc2[nH]1,-95*
Cc1cc(N2CCOCC2)nc2ccc(NC(=O)CCC(=O)N3CCN(c4ccc(F)cc4)CC3)cc12,-72*
COc1ccc(OCc2nc(N)nc(Nc3ccc(C)cc3)n2)cc1,-69*
O=S(=O)(c1ccc(Cl)c(Cl)c1)c1snnc1-c1ccccc1,118
